PubChem BioAssay (Tox21)
Inconclusive results are not listed. Active and inactive are the calls of the source. Unless noted, calls follow the shape of the dose curve; as a rule, active = well fitted curve in the direction sought with a large enough effect in the repeat runs; inconclusive = weak or mixed curves; inactive = no such curve, though single readings can be large; an effect the other way counts as inactive or inconclusive.

What was measured:
[1] = qHTS assay to identify small molecule antagonists of the thyroid receptor (TR) signaling pathway - cell viability counter screen (AID 743064); also: nearly all actives have a fitted effect of over 50% in size
Summary of the method: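 Compounds were tested on GH3.TRE-Luc cells in the presence of T3 at 1 nM final. Following 23.5 h at 37 °C, cell viability was quantified by CellTiter-Fluor.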

[2] = qHTS assay to identify small molecule antagonists of the thyroid receptor (TR) signaling pathway (AID 743065); also: series mostly up to about 70 µM; nearly all actives have a fitted effect of over 55% in size
Summary of the method: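 GH3.TRE-Luc rat pituitary cells carrying two TR response elements driving luciferase were plated for 4 h, given compound plus 1 nM T3 (final), and incubated 23.5 h at 37 C. ONE-Glo luminescence measured reporter inhibition; CellTiter-Fluor fluorescence tracked cytotoxicity.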

[3] = test system: thyroid hormone receptor (rat, GH3 cells); test: qHTS assay to identify small molecule agonists of the thyroid receptor (TR) signaling pathway (AID 743066; calls by dose curve)
[4] = qHTS assay to identify small molecule antagonists of the estrogen receptor alpha (ER-alpha) signaling pathway - cell viability counter screen (AID 743074; calls by dose curve;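 also: HEK293 cells carrying ER-alpha-UAS-bla reporter stimulated with 17beta-estradiol; nearly all actives have a fitted effect of over 45% in size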)
[5] = qHTS assay to identify small molecule antagonists of the estrogen receptor alpha (ER-alpha) signaling pathway using the BG1 cell line (AID 743080; calls by dose curve;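 also: BG1 cells stimulated with 17beta-estradiol alongside compound; series mostly up to about 70 µM; nearly all actives have a fitted effect of over 25% in size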)
Summary of the method: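 BG1Luc4E2, endogenous ER-alpha, 4xERE-luc; 5 d charcoal-stripped FBS, phenol red free; 24 h plating; cpd + 17beta-estradiol 21.5 h, 37 C/5% CO2; CellTiter-Fluor viability 30 min, then ONE-Glo luciferase 30 min RT.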

[6] = qHTS assay to identify small molecule antagonists of the estrogen receptor alpha (ER-alpha) signaling pathway using the BG1 cell line - cell viability counter screen (AID 743081);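 also: compound given together with 17beta-estradiol as the ER stimulus; series mostly up to about 70 µM; nearly all actives have a fitted effect of over 45% in size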
Aromatase (Homo sapiens) = Aromatase (Homo sapiens) (UniProt P11511); test: qHTS assay to identify aromatase inhibitors (AID 743083); also: series mostly up to about 70 µM; nearly all actives have a fitted effect of over 55% in size
[7] = qHTS assay to identify aromatase inhibitors - cell viability counter screen (AID 743084);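 also: cells stimulated with testosterone during compound exposure; nearly all actives have a fitted effect of over 55% in size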
[8] = molecular target: Aryl hydrocarbon receptor (Homo sapiens) (UniProt P35869); test: qHTS assay to identify small molecule that activate the aryl hydrocarbon receptor (AhR) signaling pathway (AID 743085); also: nearly all actives have a fitted effect of over 15% in size; also: potency is read from the fitted curve at half-maximal effect;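 as to activation: HG2L7.5c1 human HepG2 liver cells with stably integrated DRE-driven firefly reporter; series mostly up to about 70 µM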
Summary of the method: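 24 h compound exposure, 37C, HepG2-derived HG2L7.5c1 cells with DRE-responsive luciferase. Readouts: fluorescence viability, then luminescence at room temperature after 30 min.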

[9] = qHTS assay to identify small molecule that activate the aryl hydrocarbon receptor (AhR) signaling pathway - cell viability counter screen (AID 743086);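 also: HepG2 liver cells carrying the AhR DRE luciferase reporter; series mostly up to about 70 µM; nearly all actives have a fitted effect of over 45% in size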
Summary of the method: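 HepG2-AhR-luc (HG2L7.5c1) cells, 4000/well, were preincubated 5 h at 37C, exposed to compound in qHTS format for 24 hr at 37C, then given CellTiter-Fluor for 30 min; viability was read as fluorescence in the reporter wells.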

[10] = qHTS assay to identify small molecule antagonists of the peroxisome proliferator-activated receptor gamma (PPARg) signaling pathway - cell viability counter screen (AID 743194); also: nearly all actives have a fitted effect of over 55% in size
Summary of the method: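 PPARg-UAS-bla HEK293H cells were plated, rested 5 h at 37 C, then treated with compounds plus rosiglitazone (50 nM final) for 17 h at 37 C; viability was then read by CellTiter-Glo luminescence after 30 min at room temperature.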

[11] = qHTS assay for small molecule agonists of the antioxidant response element (ARE) signaling pathway (AID 743202; active = well fitted activation curve with a large enough effect in the signal ratio in the repeat runs, not every such curve was filed as active; the % refers to the signal ratio; also: potency is read from the fitted curve at half-maximal effect)
Summary of the method: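 Read-out: LiveBLAzer B/G FRET substrate fluorescence after 2 h at room temperature, following 16 h compound treatment at 37 C of HepG2 cells carrying an ARE-driven beta-lactamase reporter.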

[12] = qHTS assay for small molecule agonists of the antioxidant response element (ARE) signaling pathway - cell viability counter screen (AID 743203; calls by dose curve; also: nearly all actives have a fitted effect of over 55% in size)
Summary of the method: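 Seeded at 2,000 cells/well, ARE-bla HepG2 cells were incubated 5 hrs before compound addition. After 16 hrs of treatment at 37C with 5% CO2, CellTiter-Glo reagent was added and luminescence read 30 min later.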

[13] = qHTS assay for small molecule activators of the heat shock response signaling pathway - cell viability counter screen (AID 743209); also: nearly all actives have a fitted effect of over 50% in size
Summary of the method: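 First, HSE-bla HeLa cells were seeded at 1500 cells/well and kept overnight at 37 C. Next, compounds were pinned in and incubated 5 h. After the FRET substrate step, CellTiter-Glo was added and luminescence read 30 min later.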

[14] = qHTS assay for small molecule activators of the heat shock response signaling pathway (AID 743210; active = well fitted activation curve with a large enough effect in the signal ratio in the repeat runs, with a control signal flat, not every such curve was filed as active; the % refers to the signal ratio; also: series mostly up to about 63 µM)
Summary of the method: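 HSE-bla HeLa cells (beta-lactamase reporter under heat shock response elements) were exposed to compounds for 5 h at 37 C, then loaded with LiveBLAzer B/G FRET substrate for 2.5 h at room temperature before fluorescence reading.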

[15] = molecular target: Estrogen receptor (Homo sapiens) (UniProt P03372); test: qHTS assay to identify small molecule agonists of the estrogen receptor alpha (ER-alpha) signaling pathway (AID 743075; calls by dose curve;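 also: HEK293 GripTite cells with ER-alpha and UAS-driven beta-lactamase reporter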)
[16] = molecular target: Estrogen receptor (Homo sapiens) (UniProt P03372); test: qHTS assay to identify small molecule agonists of the estrogen receptor alpha (ER-alpha) signaling pathway using the BG1 cell line (AID 743079); also: nearly all actives have a fitted effect of over 20% in size
[17] = molecular target: Peroxisome proliferator-activated receptor gamma (Homo sapiens) (UniProt P37231); test: qHTS assay to identify small molecule agonists of the peroxisome proliferator-activated receptor gamma (PPARg) signaling pathway (AID 743094; active = well fitted activation curve with a large enough effect in the signal ratio in the repeat runs, not every such curve was filed as active; the % refers to the signal ratio)
Summary of the method: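 Quantitative HTS agonist mode: stable HEK293H line with UAS-beta-lactamase reporter under PPARg control, 17 h compound exposure at 37C, fluorescence after 1 h FRET substrate loading at room temperature.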

[18] = molecular target: Peroxisome proliferator-activated receptor gamma (Homo sapiens) (UniProt P37231); test: qHTS assay to identify small molecule antagonists of the peroxisome proliferator-activated receptor gamma (PPARg) signaling pathway (AID 743191; calls by dose curve; also: series mostly up to about 63 µM; nearly all actives have a fitted effect of over 30% in size)
Summary of the method: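 GeneBLAzer PPARg UAS-bla HEK293H cells carrying a UAS-driven beta-lactamase reporter were plated at 3000 cells/well, preincubated 5 h at 37C, then given compound for 17 h at 37C; LiveBLAzer B/G FRET substrate was read after 1 h at room temperature.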
% is scaled to controls: 0 for no effect and ±100 for the full control effect.

Estrogen receptor (Homo sapiens), sequence (P03372 whole entry, looked up): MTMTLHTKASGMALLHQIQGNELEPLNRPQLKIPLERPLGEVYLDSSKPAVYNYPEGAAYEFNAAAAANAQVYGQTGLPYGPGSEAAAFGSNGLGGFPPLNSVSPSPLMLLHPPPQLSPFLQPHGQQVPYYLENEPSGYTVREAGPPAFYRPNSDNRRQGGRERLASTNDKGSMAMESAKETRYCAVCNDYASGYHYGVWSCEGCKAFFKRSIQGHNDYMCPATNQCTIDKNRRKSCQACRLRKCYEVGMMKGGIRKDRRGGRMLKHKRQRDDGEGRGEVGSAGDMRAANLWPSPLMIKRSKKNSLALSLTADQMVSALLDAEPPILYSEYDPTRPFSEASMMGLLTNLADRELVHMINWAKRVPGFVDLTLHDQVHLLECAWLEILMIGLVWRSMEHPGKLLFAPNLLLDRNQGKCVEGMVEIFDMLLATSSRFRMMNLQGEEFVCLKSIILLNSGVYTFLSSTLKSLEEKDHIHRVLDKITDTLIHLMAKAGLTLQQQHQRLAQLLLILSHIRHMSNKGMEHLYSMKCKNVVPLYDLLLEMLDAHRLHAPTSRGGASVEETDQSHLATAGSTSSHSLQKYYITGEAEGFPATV
Aryl hydrocarbon receptor (Homo sapiens), sequence (P35869 whole entry, looked up): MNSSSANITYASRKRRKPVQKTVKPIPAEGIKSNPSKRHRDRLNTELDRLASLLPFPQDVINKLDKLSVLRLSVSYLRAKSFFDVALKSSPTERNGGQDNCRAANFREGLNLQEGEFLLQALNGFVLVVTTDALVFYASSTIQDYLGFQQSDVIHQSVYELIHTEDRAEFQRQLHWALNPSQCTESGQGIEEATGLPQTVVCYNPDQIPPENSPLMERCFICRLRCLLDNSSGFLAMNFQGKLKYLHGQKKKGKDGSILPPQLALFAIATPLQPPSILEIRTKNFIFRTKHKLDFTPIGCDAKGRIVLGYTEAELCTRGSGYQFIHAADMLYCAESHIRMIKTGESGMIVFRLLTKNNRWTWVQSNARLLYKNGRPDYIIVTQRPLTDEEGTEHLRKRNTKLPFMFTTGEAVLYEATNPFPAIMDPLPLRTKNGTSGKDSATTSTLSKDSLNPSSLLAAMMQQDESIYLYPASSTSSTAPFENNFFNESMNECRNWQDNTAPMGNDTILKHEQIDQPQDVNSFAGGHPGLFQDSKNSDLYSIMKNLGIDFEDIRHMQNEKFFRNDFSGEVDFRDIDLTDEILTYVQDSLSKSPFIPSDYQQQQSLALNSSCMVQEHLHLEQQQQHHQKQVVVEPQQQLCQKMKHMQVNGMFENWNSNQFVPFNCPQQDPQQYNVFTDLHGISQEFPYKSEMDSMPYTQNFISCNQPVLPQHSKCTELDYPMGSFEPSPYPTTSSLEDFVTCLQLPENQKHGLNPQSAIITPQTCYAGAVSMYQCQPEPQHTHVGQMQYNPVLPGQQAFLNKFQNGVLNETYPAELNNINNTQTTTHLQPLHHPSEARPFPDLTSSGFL
Aromatase (Homo sapiens), sequence (P11511 whole entry, looked up): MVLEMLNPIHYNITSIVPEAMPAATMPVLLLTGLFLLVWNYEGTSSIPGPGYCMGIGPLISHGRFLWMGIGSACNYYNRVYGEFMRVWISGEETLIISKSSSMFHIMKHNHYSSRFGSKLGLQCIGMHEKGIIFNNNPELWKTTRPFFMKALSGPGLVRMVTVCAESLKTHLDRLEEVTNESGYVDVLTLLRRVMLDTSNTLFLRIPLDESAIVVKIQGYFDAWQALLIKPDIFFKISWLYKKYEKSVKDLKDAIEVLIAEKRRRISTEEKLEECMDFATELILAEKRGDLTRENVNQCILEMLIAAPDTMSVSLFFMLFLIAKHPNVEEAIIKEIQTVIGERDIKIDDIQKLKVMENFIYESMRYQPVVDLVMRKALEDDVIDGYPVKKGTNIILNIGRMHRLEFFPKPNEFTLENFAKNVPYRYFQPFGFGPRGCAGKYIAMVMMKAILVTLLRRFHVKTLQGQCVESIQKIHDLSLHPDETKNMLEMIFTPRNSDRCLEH
Peroxisome proliferator-activated receptor gamma (Homo sapiens), sequence (P37231 whole entry, looked up): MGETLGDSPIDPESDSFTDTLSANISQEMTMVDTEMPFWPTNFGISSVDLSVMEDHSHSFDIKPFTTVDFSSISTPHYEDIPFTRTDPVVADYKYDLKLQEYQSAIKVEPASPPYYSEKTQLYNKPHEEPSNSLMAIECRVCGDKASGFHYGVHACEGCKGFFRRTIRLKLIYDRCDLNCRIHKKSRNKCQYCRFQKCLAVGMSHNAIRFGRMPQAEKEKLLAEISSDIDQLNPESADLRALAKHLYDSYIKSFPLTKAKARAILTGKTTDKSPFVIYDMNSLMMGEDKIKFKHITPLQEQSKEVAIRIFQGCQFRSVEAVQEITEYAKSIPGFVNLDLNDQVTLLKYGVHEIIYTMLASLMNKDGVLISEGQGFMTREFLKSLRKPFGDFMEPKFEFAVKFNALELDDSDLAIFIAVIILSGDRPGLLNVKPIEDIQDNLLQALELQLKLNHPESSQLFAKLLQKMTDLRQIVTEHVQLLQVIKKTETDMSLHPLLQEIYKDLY

NC(N)=NCCN1CCCCCCC1
inactive: Potency [1] | Potency [2] | outcome [3] | Potency [4] | Potency [5] | outcome [6] | outcome (Aromatase (Homo sapiens)) | Potency [7] | Potency [8] | Potency [9] | activity change, negative = cytotoxicity [10] 6.29% [at 0.55 µM] | activation [11] 4.68% [at 0.756 µM] | viability change, negative = cytotoxic [12] -0.232% [at 0.756 µM] | activity change, negative = cytotoxicity [13] -20.4% [at 0.55 µM] | activation [14] -0.075% [at 0.55 µM]

COc1ccnc(CS(=O)c2nc3cc(OC(F)F)ccc3[nH]2)c1OC (configuration not stated)
inactive: Potency [1] | Potency [2] | outcome [3] | Potency [4] | Potency [15] | Potency [16] | Potency [5] | outcome [6] | outcome (Aromatase (Homo sapiens)) | Potency [7] | Potency [17] | outcome [10] | outcome [12] | outcome [13] | outcome [14]
active: Potency [8] 3.35 µM | Potency [11] 27.5 µM

O=C1CCCCCCCCCCCCCCO1
inactive: Potency [1] | Potency [2] | outcome [3] | Potency [4] | outcome [6] | outcome (Aromatase (Homo sapiens)) | Potency [7] | Potency [8] | Potency [9] | Potency [17] | outcome [10] | outcome [12] | outcome [13] | outcome [14]

O=CN(CCO)CCO
inactive: Potency [1] | Potency [2] | outcome [3] | Potency [4] | outcome [6] | outcome (Aromatase (Homo sapiens)) | Potency [7] | Potency [9] | Potency [17] | Potency [18] | outcome [10] | outcome [12] | outcome [13] | outcome [14]

CC(C)C1CCC(O)CC1 (configuration not stated)
inactive: Potency [1] | Potency [2] | outcome [3] | Potency [4] | outcome [6] | outcome (Aromatase (Homo sapiens)) | Potency [7] | Potency [8] | Potency [9] | Potency [18] | outcome [10] | Potency [11] | outcome [12] | outcome [13] | outcome [14]

CCC(C)(CN(C)C)OC(=O)c1ccccc1 (configuration not stated)
inactive: Potency [1] | Potency [2] | outcome [3] | Potency [4] | outcome [6] | outcome (Aromatase (Homo sapiens)) | Potency [7] | Potency [8] | Potency [9] | outcome [10] | Potency [11] | outcome [12] | outcome [13] | outcome [14]

O=Cc1cccc(Br)c1
inactive: Potency [1] | Potency [2] | outcome [3] | Potency [4] | outcome [6] | outcome (Aromatase (Homo sapiens)) | Potency [7] | Potency [8] | Potency [18] | outcome [10] | outcome [12] | outcome [13] | outcome [14]
